# High-throughput results: PubChem BioAssay, several laboratories
# CYP2C9 activ: activators of human CYP2C9. P11712. activation factor at 5 µM. 96,000 compounds, 1.4% hits. AID 1024. recombinant CYP2C9, luciferin-H conversion, luminescence; active compounds read high; factor 1 = untreated enzyme, 0 = blocked;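 active = activation factor of 2 or more for CYP2C9 at a 5 µM dose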;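 also: 0 = sulfaphenazole-blocked wells and 1 = vehicle-only wells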
# cytoskel mod: cytoskeleton assembly modification | HUVEC TNFa F-actin phalloidin imaging, high content | inhibition, % at 2 µM | 91,000 compounds, 0.18% hits | AID 836;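 active = inhibition above the batch mean plus 3 SD and confirmed as a hit by visual image inspection, cut at about 30% in these data, passing the limit was not always enough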
# CYP2C9 inhib: inhibitors of human CYP2C9 | P11712 | AID 777 | 96,000 compounds, 20% hits | CYP2C9 Supersomes, luciferin-H conversion, luminescence | inhibition, % at 5 µM;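 active = blocking of liver enzyme CYP2C9 beyond about 50% at 5 µM, limit read from the data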
# E-sel TNF inh: TNF alpha driven E-selectin expression inhibition; AID 1246; HUVEC TNFa-induced E-selectin immunofluorescence, high content; inhibition, % at 2 µM; 120,000 compounds, 0.71% hits;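 active = inhibition above the batch mean plus 3 SD, and confirmed as a hit on visual image review, cut at about 43% in these data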;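 also: 0% = TNF-stimulated DMSO wells and 100% = unstimulated control wells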
# CYP2C19 act: activators of human cytochrome P450 2C19 | recombinant CYP2C19, luciferin-H EGE luminescence; active compounds read high; 0 = fully inhibited enzyme, 1 = untreated enzyme | activation factor at 5 µM | P33261 | 96,000 tested, under 10 active;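 active = activation factor of at least 2 at 5 µM in the primary screen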;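 also: 0 = wells with 2.5 mM tranylcypromine and 1 = vehicle-only wells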
# Target sequence (P33261 whole entry, looked up): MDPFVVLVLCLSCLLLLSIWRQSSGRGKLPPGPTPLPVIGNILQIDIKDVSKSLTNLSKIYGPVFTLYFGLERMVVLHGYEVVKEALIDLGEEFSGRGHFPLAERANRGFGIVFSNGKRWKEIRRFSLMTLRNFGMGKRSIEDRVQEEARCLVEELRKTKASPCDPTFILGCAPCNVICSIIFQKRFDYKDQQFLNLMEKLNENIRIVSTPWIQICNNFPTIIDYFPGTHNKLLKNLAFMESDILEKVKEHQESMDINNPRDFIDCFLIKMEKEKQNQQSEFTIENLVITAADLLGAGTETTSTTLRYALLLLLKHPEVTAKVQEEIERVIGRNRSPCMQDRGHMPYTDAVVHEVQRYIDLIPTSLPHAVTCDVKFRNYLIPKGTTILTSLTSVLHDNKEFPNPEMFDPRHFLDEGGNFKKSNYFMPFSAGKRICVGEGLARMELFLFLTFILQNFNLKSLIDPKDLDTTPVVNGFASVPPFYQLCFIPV
# CYP2C19 inhib: inhibitors of human CYP2C19; inhibition, % at 5 µM; 96,000 compounds, 21% hits; CYP2C19 Supersomes, luciferin-H EGE luminescence, 30 min; P33261; AID 778;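 active = CYP2C19 inhibition above a set limit at 5 µM in the primary screen, cut at about 50% in these data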;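 also: plate controls were negative control wells for no effect and 2.5 mM tranylcypromine positive control for full effect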
# * = called active by the depositor; · = no result given. Compounds with a hit are over-represented: about 22% of the library has one in this group of screens.
SMILES,CYP2C9 activ,cytoskel mod,CYP2C9 inhib,E-sel TNF inh,CYP2C19 act,CYP2C19 inhib
COCn1c(-c2ccc(OC)c(OC)c2)nc2ccccc21,0.9,0,5,-56,0.8,18
Cc1ccc(NC(=O)c2ccc3c(c2)OCCO3)cc1S(=O)(=O)Nc1cccc(Cl)c1,·,·,·,4,·,·
Brc1cccc(/C=N\n2cnnc2)c1,0.9,1,8,16,0.6,38
C=CCNC(=O)c1onc(CCl)c1C(=O)OC,1,1,0,1,1,2
O=C(O)CCCC(=O)N1CC(=O)Nc2ccccc21,1,13,5,·,1,4
CCCCOc1ccccc1NC(=O)CC1SC(=NCC)N(CC)C1=O (configuration not stated),1.1,4,-14,10,0.3,69*
CCC(=O)OCc1c(C(F)(F)F)nn(C)c1Sc1ccc(Cl)cc1,0.4,-1,60*,40,0.2,75*
Cc1n[nH]c(=O)nc1Nc1ccc(O)cc1,1.1,3,-13,-1,1.1,-6
Cc1ccc2nc(SC(C)C(=O)NC3CCCc4ccccc43)[nH]c2c1 (configuration not stated),·,·,·,7,·,·
O=C(COC(=O)C1(c2ccccc2F)CCCC1)NC1CCS(=O)(=O)C1 (configuration not stated),1,2,5,7,0.9,12
CC(C)(C)C1CCc2c(sc(N)c2C(N)=O)C1 (configuration not stated),0.5,-7,47,·,0.4,63*
COc1ccc(S(=O)(=O)NCc2ccco2)c2ccccc12,2*,·,-104,-13,0.5,47
Cc1ccc(S(=O)(=O)N(Cc2cc3cc4c(cc3[nH]c2=O)OCCO4)CC2CCCO2)cc1 (configuration not stated),0.8,-1,24,-23,0.8,21
COc1ccc(C(=O)C(OC(=O)c2ccccc2Cl)c2ccccc2)cc1 (configuration not stated),·,·,·,-22,·,·
c1ccc(-n2nnnc2Oc2ccc(-n3ccnc3)cc2)cc1,0,13,99*,1,0,100*
COc1ccc(S(=O)(=O)N2CCC(N3CCCCC3)CC2)cc1,1.1,-50,-7,16,0.9,8
Cc1ccc(NC(=O)Nc2ccnc(-c3cccnc3)n2)cc1,·,·,·,13,·,·
O=C(CCc1ccc(S(=O)(=O)NCc2ccccc2)cc1)NCc1ccc2c(c1)OCO2,0.2,-8,76*,14,0.4,56*
CCn1c(N2CCN(S(=O)(=O)c3ccccc3C(F)(F)F)CC2)nc2ccccc21,1.2,-14,-15,-2,0.3,69*
Cc1cc(NC(=O)CSc2nnc(-c3ccoc3C)o2)no1,0.8,-1,16,·,1,4
O=C(CSc1nc2ccccc2c(=O)n1Cc1ccco1)c1ccc(F)cc1,0.5,-10,52*,-22,0.9,8
Cn1cnnc1Sc1nc2ccccc2nc1NS(=O)(=O)c1ccccc1,0,·,97*,-26,0.9,7
Cc1cc(C)n2c(SCC(=O)Nc3ncc(C(F)(F)F)cc3Cl)nnc2n1,0.4,22,63*,-7,0.7,26
Cc1ccc(-n2c(=O)c3sccc3n(CC(=O)NC3CCCCC3)c2=O)cc1,·,·,·,-19,·,·
O=C(COC(=O)C12CC3CC(CC(C3)C1)C2)NC12CC3CC(CC(C3)C1)C2,0.8,2,18,-26,0.8,23
SMILES,CYP2C9 activ,cytoskel mod,CYP2C9 inhib,E-sel TNF inh,CYP2C19 act,CYP2C19 inhib
C=CCSC1=C(C#N)C(c2ccc(C(C)C)cc2)CC(=O)N1 (configuration not stated),0.2,7,82*,·,0.3,74*
CCCNC(=O)NCCc1c(C)[nH]c2ccccc12,2.5*,-1,-154,36,0.6,45
CC(=O)OCc1c(C(F)(F)F)nn(C)c1Sc1ccccc1,0.8,-6,16,24,0.1,90*
Cc1ccc(NC(=O)CNc2ccc(N3CCOCC3)cc2)cc1S(=O)(=O)N(C)C,·,·,·,-1,·,·
COC(=O)c1sc(NC(=O)c2ccco2)nc1C,0.8,·,18,-30,0.9,8
CCCOC(=O)c1ccc(NS(=O)(=O)c2cccs2)cc1,0,2,100*,8,1.1,-14
Cc1nccn1S(=O)(=O)c1ccc(Br)cc1Br,0.9,-6,10,·,0.3,66*
COc1ccccc1N1CCc2c(C)nc3c(OC)cccc3c21,1,·,5,·,1,3
COC(=O)c1[nH]c2cccc(OC)c2c1NC(=O)C(C)N1CCC(C)CC1 (configuration not stated),2.3*,10,-125,-3,0.8,18
O=c1cc(-c2cccc3ccccc23)[nH][nH]1,·,6,·,-7,·,·
CCn1cc(CNC(=O)CCSc2nc(-c3ccco3)cc(C(F)(F)F)n2)cn1,0.8,-8,19,5,0.8,24
Cc1ccc(OCCSc2nnc(C)c(=O)n2N)cc1,·,·,·,2,·,·
CCc1c(C(=O)NCc2cnn(C)c2)csc1C,·,16,·,2,·,·
CCSc1nnc(NC(=O)CCNS(=O)(=O)c2cc(Br)cnc2N)s1,0.4,6,62*,-15,0.6,43
O=C(CCCc1cccs1)N1CCN(S(=O)(=O)c2ccccc2Br)CC1,0.3,-16,69*,4,0.5,48
O=C(NCCOCC(F)(F)C(F)F)c1cc(F)c(F)cc1Cl,0.9,-13,15,-5,0.6,38
Nc1nnc(CC(c2ccccc2)c2ccccc2)s1,0.8,2,20,-14,0.1,85*
CN(NS(=O)(=O)c1ccccc1)c1nc2ccccc2nc1C(F)(F)F,0.1,-18,90*,14,0,99*
Cc1csc(SCC(=O)Nc2nc3ccccc3s2)n1,0.1,-24,94*,-1,0.1,92*
COc1cccc(-n2nnnc2SCC(=O)NCCc2ccccc2)c1,0.9,-22,13,36,0.1,93*
CC(NC(=O)Nc1ccccc1)C(c1cccs1)N1CCOCC1 (configuration not stated),·,-14,·,·,·,·
N#Cc1nc(COc2ccccc2F)oc1NCc1ccc(F)cc1,0.3,12,72*,-7,0.4,55*
CCOC(=O)c1cccc(NC(=O)CSc2nc3ccccc3c(=O)n2CC)c1,0.5,-10,51*,-35,0.9,8
CCc1nnc(NC(=O)CSc2ncc(-c3ccccc3)[nH]2)s1,0.3,6,66*,5,0.7,25
Cn1c(N)c(C(=O)COC(=O)CCCc2c[nH]c3ccccc23)c(=O)n(C)c1=O,0.5,-2,48,19,0.8,16
Cc1ccc(-c2nnc(-c3ccc(NC(=O)c4ccco4)cc3)o2)cc1,0.2,17,79*,-3,0.3,67*
CCCn1c(SCC(=O)NCCc2ccccc2)nnc1-c1ccccn1,0.4,14,56*,6,0.4,56*
